Screening results from PubChem BioAssay.
Sampled rows, rich in hits. Any-hit rate of the full collection: about 12%.
JMJD2A Tudor inh: qHTS Assay for Inhibitors of JMJD2A-Tudor Domain; Lysine-specific demethylase 4A (Homo sapiens), O75164; AlphaScreen JMJD2A-Tudor / H3K4me3 peptide binding; Potency, µM (top dose mostly 114 µM), usual class: inhibitors; actives 4.4% (n = 390,000); AID 504339, 2011; further: nearly all actives have a fitted effect of over 50% in size
BAZ2B inh: qHTS Assay for Inhibitors of BAZ2B | Bromodomain adjacent to zinc finger domain protein 2B (Homo sapiens), Q9UIF8 | AlphaScreen BAZ2B-H3K14Ac peptide displacement | Potency, µM (doses to about 114 µM), usual class: inhibitors | actives 4.4% (n = 360,000) | AID 504333, 2011; further: nearly all actives have a fitted effect of over 60% in size
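BAZ2B (50 nM) with biotin-H3(5-23)K14Ac peptide (50 nM) in PBS pH 7.4, 0.01% Tween-20, preformed 30 min, then compound 30 min at room temperature; top concentration 110uM. AlphaScreen streptavidin donor/nickel chelate acceptor beads (10 ug/mL final), 20 min dark, signal read.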
G9a inh: qHTS Assay for Inhibitors of Histone Lysine Methyltransferase G9a; Potency, µM (doses to about 102 µM), most hits filed as inhibitors; AID 504332, 2011; G9a H3K9 monomethylation, AlphaScreen, 2 h; actives 8.8% (n = 350,000); Histone-lysine N-methyltransferase EHMT2 (Homo sapiens), Q96KQ7; further: nearly all actives have a fitted effect of over 75% in size
Target sequence (Q96KQ7 913-1193 limits assumed): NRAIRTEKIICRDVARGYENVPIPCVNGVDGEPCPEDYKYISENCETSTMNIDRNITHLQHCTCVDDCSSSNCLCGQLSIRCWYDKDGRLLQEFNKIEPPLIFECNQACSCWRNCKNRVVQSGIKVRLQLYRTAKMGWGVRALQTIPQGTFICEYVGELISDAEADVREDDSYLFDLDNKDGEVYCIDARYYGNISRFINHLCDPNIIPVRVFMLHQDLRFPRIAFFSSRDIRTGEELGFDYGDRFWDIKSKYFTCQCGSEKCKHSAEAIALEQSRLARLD
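Methyltransferase reactions run at room temperature for 2 h (20 nM enzyme, 500 nM biotin-H3K9 peptide, 20 uM SAM) after a 15 min compound preincubation; product detected by AlphaScreen beads and anti-H3K9me1 antibody.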
HP1b chromo inh: HTS for Inhibitors of HP1-beta Chromodomain Interactions with Methylated Histone Tails; Chromobox protein homolog 1 (Homo sapiens), P83916; AlphaScreen HP1-beta / biotin-H3K9me3 peptide binding; Potency, µM (top dose mostly 114 µM), usual class: inhibitors; actives 0.56% (n = 390,000); AID 540317, 2011; further: nearly all actives have a fitted effect of over 70% in size
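Compound inhibition of the preformed complex between 50 nM HP1-beta and 50 nM biotinylated H3K9me3 peptide was read by AlphaScreen. Buffer was PBS pH 7.4 with 0.01% Tween-20. Incubations ran 30 min at room temperature, with 10 ug/mL donor/acceptor beads.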
PI5P4Ka inh: qHTS for Inhibitors of phosphatidylinositol 5-phosphate 4-kinase (PI5P4K). max response, %. actives 1.2% (n = 330,000). PI5P4Kalpha enzyme, ADP-Glo luminescence, 60 min; active compounds read low. Phosphatidylinositol 5-phosphate 4-kinase type-2 alpha (Homo sapiens), P48426. AID 652105, 2013; active means max response of -50% or lower; inconclusive means between -30% and -50%; inactive means -30% or higher; further: value at the top dose of about 77 µM
Target sequence (P48426 whole entry, looked up): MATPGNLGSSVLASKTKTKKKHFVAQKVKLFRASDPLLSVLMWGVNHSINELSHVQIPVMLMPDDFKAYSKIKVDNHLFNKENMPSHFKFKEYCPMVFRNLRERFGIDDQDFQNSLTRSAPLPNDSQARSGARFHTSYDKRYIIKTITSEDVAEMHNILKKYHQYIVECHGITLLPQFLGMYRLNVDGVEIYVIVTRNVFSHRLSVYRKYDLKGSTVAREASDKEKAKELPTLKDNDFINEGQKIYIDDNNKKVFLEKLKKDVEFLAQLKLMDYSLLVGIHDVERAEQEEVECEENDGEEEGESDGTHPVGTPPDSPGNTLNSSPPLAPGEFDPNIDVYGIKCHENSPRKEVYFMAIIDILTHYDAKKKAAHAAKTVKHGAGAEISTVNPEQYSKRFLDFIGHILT
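Human PI5P4Kalpha with substrate in 0.038 M HEPES pH 7.4, 0.28 mM EGTA, 0.1% CHAPS, 5% DMSO; reaction started with 5 microM ATP (final), 60 min at room temperature. ADP formed read by ADP-Glo luminescence.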
PLK1 PBD inh: qHTS for Inhibitors of PLK1-PDB (polo-like kinase 1 - polo-box domain): Primary Screen. Serine/threonine-protein kinase PLK1 (Homo sapiens), P53350. Potency, µM, hits mostly inhibitors. Plk1 PBD binding of FITC phosphopeptide, fluorescence polarization. actives 2.8% (n = 360,000); further: series mostly up to about 57 µM; nearly all actives have a fitted effect of over 65% in size
Numbers stand for hits; - = inactive; ? = inconclusive; . = not tested or not shown; ! = not active in a repeat; [ ] = another dose, or the depositor's remark. Unless noted, the call rests on the fitted dose curve; in most records, active means well fitted curve in the direction sought with a large enough effect; inconclusive means small, poorly fitted or top-dose-only effect, or another doubt; inactive means no such curve, though single readings can be large; an effect the other way counts as inactive or inconclusive.

SMILES	JMJD2A Tudor inh	BAZ2B inh	G9a inh	HP1b chromo inh	PI5P4Ka inh	PLK1 PBD inh
CCOc1cc(C#N)c(NC(=O)c2ccc(OC)c(S(=O)(=O)N3CCN(c4ccccc4)CC3)c2)cc1OCC	-	-	?	-	.	.
COc1ccc(S(=O)(=O)NCc2nc3nc(C)cc(C)n3n2)cc1OC	-	-	-	-	-	-
C#CCOCCOCCOCCNc1nc(N2CCN(C(=O)CCCCCCCCCCNC(=O)[C@H](CCCCN)n3cc(CCO)nn3)CC2)nc(N2CCN(C(=O)CCCCCCCCCCNC(=O)[C@H](CCCCN)n3cc(C[C@@H](C)CC)nn3)CC2)n1	22µM	?	-[2.33 µM]	50µM	-62	-
c1ccc(C2NCCn3cccc32)cc1 (stereo not drawn)	?	?	50.1µM	-	-	-
CCOC(=O)Cc1nnc(NC(=O)C(CC)Sc2nncn2C)s1 (stereo not drawn)	-	?	-	-	-	-
Cc1ccccc1NC(=O)C1C(=O)Nc2ccccc2C(=O)N1Cc1ccccc1 (stereo not drawn)	.	.	.	.	-	-
COc1ccc(-n2c(SCC(=O)N3CCN(c4ccccc4)CC3)nc3c(c2=O)SCC3)cc1	-	-	44.7µM	-	-	-
CC(=O)c1nc2ccccc2n1S(=O)(=O)c1ccc(Cl)cc1	-	56.2µM	-	-	.	-
COc1ccc(C)cc1NC(=O)N1CCC(CN2CCC(C)CC2)CC1	-	-	-	-	.	.
Cc1ccc(/C=C2\SC(=S)N(CCCC(=O)Nc3ccccn3)C2=O)cc1	?	?	71µM	-	-	-
COc1ccc(/C=C2/SC(=S)N(NS(=O)(=O)c3ccc(C)cc3)C2=O)cc1	?	40µM	?	?	?	24µM
Cc1ccsc1C(=O)N(C)CC(=O)Nc1ccccc1Br	-	-	-	-	-	-
O=C(c1ccco1)N1CCN(c2ncnc3c2[nH]c2ccccc23)CC1	.	-	-	.	.	.
O=C(Cc1cccc(NC(=O)C2CCN(S(=O)(=O)c3cccc([N+](=O)[O-])c3)CC2)c1)Nc1cccc(C(=O)N2CCOCC2)c1	-	.	.	-	-	-
C#CCOCCOCCOCCNc1nc(N2CCN(C(=O)C([C@@H](C)O)n3cc([C@@H](N)CCCCN)nn3)CC2)nc(N2CCN(C(=O)[C@H](CCC(=O)O)n3cc([C@@H](N)[C@H](C)CC)nn3)CC2)n1 (stereo partly drawn)	89.1µM	.	.	-	-	-
Cc1cc2c(Nc3ccc(C(=O)O)cc3)ncnc2s1	-	-	.	-	-	-
Cn1cnnc1SCC(=O)Nc1ccc(N2CCCCC2)cc1	-	-	-[12.7 µM]	-	-	-
CCc1ccccc1NC(=O)c1cnc2sc(N3CCCC3)nn2c1=O	-	-	-	-	.	.
C=CCNCCCCOc1ccc(Br)cc1C	2.51µM	79.4µM	2.51µM	?	-	-
NC(=S)n1[nH]c(-c2ccc([N+](=O)[O-])cc2)c(N=Nc2cccc(Cl)c2)c1=O	40µM	?	35µM	-	-79	?
C[C@]12CCC(=O)C=C1CCC1C2C(=O)C[C@]2(C)C1CC[C@]2(O)C(=O)CO (stereo partly drawn)	.	.	-	.	.	.
CCOC(=O)c1c(C)oc2c1c(CN1CCN(CCO)CC1)c(O)c1ccccc12	?	.	1.4µM	?	-98	1.7µM
CC(=O)C1=C(c2ccccc2)NC(=O)NC1c1ccc(O)c(O)c1 (stereo not drawn)	13µM	?	.	-	-	-
COc1cc(/C=C2/C(=O)NN(c3ccc(Cl)cc3)C2=O)cc(OC)c1O	50.1µM	35.5µM	?	?	-	-
COc1ccc(Nc2ncnc3sccc23)cc1	-	-	45µM	-	?	-
SMILES	JMJD2A Tudor inh	BAZ2B inh	G9a inh	HP1b chromo inh	PI5P4Ka inh	PLK1 PBD inh
CCn1cc(S(=O)(=O)c2cc(C)cc(C)c2)c(=O)c2cc(F)c(N3CCC(C)CC3)cc21	-	-	-	-	.	.
O=c1[nH]c(=S)c2[nH]cnc2[nH]1	-	.	.	-	.	.
CC(=O)C1=C(C)NC(SCC(=O)c2ccc(-c3ccccc3)cc2)=C(C#N)C1c1cccnc1 (stereo not drawn)	.	-	16µM	.	.	.
CCOC(=O)C1=C(CS(=O)(=O)c2ccc(F)c(C)c2)NC(=O)NC1c1ccc(F)c(F)c1 (stereo not drawn)	-	-	-	-	.	.
N#CCCn1cc(C(=O)Nc2ccc(C(=O)O)cc2)c(-c2cccs2)n1	15.8µM	-	-	-	?	5.97µM
N#Cc1ccc(OCC(=O)NCCCn2ccnc2)cc1	63µM	.	.	-	-	-
CCOC(=O)C1=CCN(S(=O)(=O)c2ccc(F)cc2)C1c1cccc(F)c1 (stereo not drawn)	.	.	.	.	-	-
CCN1C[C@@H]2[C@@H]3C(=O)N(C)C(=O)[C@@H]3[C@](C)(C1=O)N2C(=O)c1ccc(Br)cc1	-	.	.	-	-	-
O=C(N/N=C/c1cccnc1)c1cccc(NC(=O)c2cccc(Br)c2)c1	-	-	-	-	-	-
Cc1sc(NC(=O)C2C3CCC(C3)C2C(=O)O)c(C(N)=O)c1-c1ccc(C(C)(C)C)cc1 (stereo not drawn)	-	-	?	-	-	?
CC(=O)N1CCN(C(=O)c2cc(S(=O)(=O)N3CCCCC3)ccc2Cl)CC1	-	-	-	-	-	-
COc1ccc(C(=O)Nc2nncs2)cc1S(=O)(=O)N1CC(c2ccccc2)CC1=O (stereo not drawn)	-	-	50µM	-	-	-
NC(=S)NN=C1Cc2cccc3cccc1c23	-	.	.	-	-	-
Cc1cc(C)c(C)c(OCCOCCNCc2ccccc2)c1	79µM	?	?	-	-	-
COc1ccc(NC(=O)CSc2cn[nH]n2)cc1OC	-	-	35µM	-	-	-
Cc1ccccc1Nc1cc(C(=O)NC2CCCC2)c2ccccc2n1	-	.	-	-	.	.
C=CCOc1c(Br)cc(/C=N/O)cc1OCC	-	-	-	-	-	30µM
CCOC(=O)/C(=C\c1cn(C)c2ccccc12)[N+](=O)[O-]	?	?	?	?	-	1.7µM
CC12CCC(C(=O)N(CSC(=S)N/N=C\c3ccccc3O)C1=O)C2(C)C (stereo not drawn)	40µM	2.8µM	4.5µM	-	-	?
CC(=O)N1CCc2c(sc(NC(=O)CCS(=O)(=O)c3ccccc3)c2C(N)=O)C1	-	-	-	-	-	-
CCCCCC(=O)Nc1nc(C)c(-c2csc(Nc3cc(OC)ccc3OC)n2)s1	50.1µM	28.2µM	7.08µM	?	-	-
O=S(=O)(Nc1ccc(Nc2ccccc2)cc1)c1ccc(F)cc1	?	.	.	?	-	-
CC(Cc1cccc(C(F)(F)F)c1)NCCOC(=O)c1ccccc1 (stereo not drawn)	-	-	13µM!	-	-	-
Cc1ccc(C)c(Cn2c(=O)n(CCCCCC(=O)NCc3ccc4c(c3)OCO4)c(=O)c3sccc32)c1	-	-	-	-	.	.
Cc1ccc(-c2nnc(SCc3ccc(C#N)cc3)n2Cc2ccco2)cc1	79µM	-	.	-	.	-
Cc1c(C(=O)N2CCCCCC2)c(S(=O)(=O)Nc2cccc(C#N)c2)c(C)n1C	-	-	-	-	.	.
CCOC(=O)c1c(-c2ccc(C)cc2)csc1NC(=O)CCN1CC(C)OC(C)C1 (stereo not drawn)	8.91µM	22.4µM	?	35.5µM	-	-
